Screens: PubChem, National Center for Advancing Translational Sciences (NCATS)
Compounds with a hit are over-represented: about 19% of the library has one in this group of screens.
TGFb inhibitor: inhibitors of TGF-b signaling | HepG2 CAGA-GFP TGF-b/SMAD3 reporter, GFP fluorescence, 18 h; TGF-beta stimulated, 500 pg/mL final | Potency, µM (top dose mostly 46.1 µM), for the others: top-dose activity, negative = inhibition, usual class: inhibitors | actives 1.2% (n = 410,000) | AID 588855; note: potency is the fitted concentration of half-maximal effect; % is set by controls: 0 for no effect and ±100 for the full control effect; nearly all actives have a fitted effect of over 65% in size
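HEPG2 CAGA-GFP cells (1000/well, DMEM with 1% FBS) were pre-incubated 2 h at 37 degrees C, given compound by pin tool, then stimulated with TGF-beta at 500 pg/mL final for 18 h before per-cell GFP fluorescence imaging.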
DT40 TDP1 CPT: growth inhibition of DT40 Tdp1-/-;hTDP1 cells with camptothecin (screen for TDP1 inhibitors). chicken DT40 Tdp1-/-;hTDP1 cells + 20 nM CPT, ATP luminescence, 48 h. Potency, µM (titrated, usually from 46.2 µM), inactives show top-dose activity change, negative = growth inhibition, actives largely listed as inhibitors. actives 12% (n = 420,000); note: potency is the fitted concentration of half-maximal effect; % is set by controls: 0 for no effect and ±100 for the full control effect; nearly all actives have a fitted effect of over 55% in size
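Chicken DT40 Tdp1-/- cells complemented with human TDP1, 400 cells/well, exposed to compounds plus 20 nM camptothecin for at least 48 h at 37 C; viability read as ATP content by CellTiter-Glo luminescence.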
S-ASM inh: human S-ASM enzyme inhibition; P17405; placental ASM, HMU-PC fluorogenic substrate, 60 min; Potency, µM (highest dose often 57.5 µM), inactives show at the top dose activity change, negative = inhibition, usual class: inhibitors; actives 0.006% (n = 340,000); AID 504937; note: potency is the fitted concentration of half-maximal effect
Target sequence (P17405 47-631 limits assumed): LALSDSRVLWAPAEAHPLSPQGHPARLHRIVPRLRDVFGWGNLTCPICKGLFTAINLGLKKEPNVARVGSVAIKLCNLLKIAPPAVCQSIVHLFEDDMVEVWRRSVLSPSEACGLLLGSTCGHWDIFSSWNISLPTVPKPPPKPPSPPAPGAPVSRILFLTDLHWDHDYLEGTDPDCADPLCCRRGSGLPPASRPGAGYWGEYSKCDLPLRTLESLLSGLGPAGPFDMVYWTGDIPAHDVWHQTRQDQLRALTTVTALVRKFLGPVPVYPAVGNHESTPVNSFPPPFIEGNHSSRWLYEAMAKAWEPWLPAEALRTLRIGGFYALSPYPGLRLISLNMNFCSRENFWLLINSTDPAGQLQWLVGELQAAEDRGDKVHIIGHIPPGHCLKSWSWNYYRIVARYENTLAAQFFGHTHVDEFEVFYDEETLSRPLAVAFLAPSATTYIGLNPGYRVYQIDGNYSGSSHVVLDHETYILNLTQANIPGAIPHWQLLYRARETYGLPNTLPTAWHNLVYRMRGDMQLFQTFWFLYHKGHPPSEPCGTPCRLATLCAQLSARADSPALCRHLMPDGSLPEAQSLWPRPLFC
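Fluorogenic HMU-PC substrate (9 uM final) is turned over by placental ASM in 60 min at 37 C after a 10 min compound preincubation. Reaction ended by alkaline stop (pH 10), with fluorescence read at 386/447 nm.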
HepG2 viability: kills HepG2 cells in TGF-b inhibitor counter-screen. Potency, µM (series often up to 46.1 µM), inactives show top-dose activity change, negative = cytotoxicity, usual class: cytotoxic. AID 588856. HepG2 CAGA-GFP viability, ATP luminescence, 18 h. actives 0.76% (n = 410,000); note: potency is the fitted concentration of half-maximal effect
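HepG2 CAGA-GFP cells (1000/well, DMEM with 1% FBS) received compound, then TGF-beta at 500 pg/mL final, and were incubated 18 hours at 37 degrees C. Viability was read by CellTiter-Glo luminescence. Media-only wells were set as complete cell-killing and DMSO as no toxicity.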
TDP1 cell noCPT: qHTS for Inhibitors of human tyrosyl-DNA phosphodiesterase 1 (TDP1): qHTS in cells in absence of CPT; AID 686978, 2013; actives 15% (n = 420,000); DT40 Tdp1-/- hTDP1 cells, no CPT, ATP luminescence, 48 h; Potency, µM (top dose mostly 46.2 µM), without a hit: top-dose activity change, negative = growth inhibition, actives largely listed as inhibitors; note: potency is the fitted concentration of half-maximal effect; % is set by controls: 0 for no effect and ±100 for the full control effect; nearly all actives have a fitted effect of over 55% in size
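A cellular qHTS used chicken DT40 cells lacking endogenous Tdp1 but carrying stably transfected human TDP1. Compounds were applied without camptothecin, and cell growth kinetics were judged by ATP-dependent luminescence after ≥48 hr.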
IL-1B inflam inh: inhibitors of inflammasome signaling (IL-1 beta secretion); actives 4.7% (n = 360,000); activity change, % at 57.5 µM; THP-1 LPS/ATP IL-1B secretion, AlphaLISA, 16 h; stronger effect = lower value; in the data active = activity change below about -50%; inconclusive = mostly about -30% to -49%; note: % is set by controls: 0 for no effect and ±100 for the full control effect
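THP-1 cells pretreated 1 hr with compounds (up to 57.5 uM final), then stimulated with LPS (250 ng/mL final) plus ATP (1.25 mM final); secreted IL-1B measured by AlphaLISA after 16 hr, decreased signal indicating inhibition.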
An asterisk follows results filed as active; i = inactive; u = inconclusive; x = not tested or not shown; [ ] = dose if it differs, or a comment. Unless noted, calls come from the whole dose curve; as a rule, active = well fitted curve in the direction sought with a large enough effect; inconclusive = small, poorly fitted or top-dose-only effect, or another doubt; inactive = no such curve, though single readings can be large; an effect the other way counts as inactive or inconclusive.

SMILES	TGFb inhibitor	DT40 TDP1 CPT	S-ASM inh	HepG2 viability	TDP1 cell noCPT	IL-1B inflam inh
CCc1nc(N)c(C#N)c(-c2ccccc2OC)c1C	15.6%	13µM*	1.1%	-8.3%	0.6%	12.9
O=C(CN1C(=O)C2(OCCO2)c2ccccc21)c1ccc(F)cc1	22.9%	-9.9%	5.1%	-1.0%	-2.8%	-4.7
CCN(c1ccc(OC)cc1)S(=O)(=O)c1nnc(NC(=O)c2ccccc2C)s1	-13.8%	u	x	-25.6%	-28.0%	x
COc1ccc(CC(=O)N/N=C(\C)c2cccs2)cc1OC	-0.6%	-20.1%	0.1%	-0.4%	-11.8%	7.8
COc1ccc(Cc2nc3ccc(C(=O)NCCn4ccnc4C)cc3o2)cc1OC	-3.4%	-12.0%	5.2%	17.4%	-3.2%	11.0
O=S(=O)(O)c1cc(O)c(N=Nc2ccc(O)cc2O)c2ccccc12	-8.1%	u	-8.1%	-12.7%	u	-26.3
Cc1[nH]c2c(ccc3ccccc32)c1C1C(CCN)C1(C)C (configuration not stated)	u	u	-7.6%	-109.5%	23.1µM*	u
Cc1nc(OCC(C)C)c2sc3nc4c(cc3c2n1)COC(C)(C)C4	4.2%	u	1.0%	-1.2%	20.6µM*	-26.1
CCCCCNC(=O)C(c1ccc(-c2ccccc2)cc1)n1c(=O)c(-c2ccccc2)nc2ccccc21 (configuration not stated)	x	u	x	x	u	51.6
CCOc1ccccc1/C=N/NC(=O)CSc1n[nH]c(=O)[nH]c1=O	5.9%	-12.1%	6.7%	2.2%	0.9%	-9.1
CCn1nc(NC(=O)C(C)C)c2cc3cccc(C)c3nc21	u	-18.4%	i	-8.6%	u	-8.2
Cc1cc(C)cc(NC(=O)C2CCN(C(=O)c3cnn(-c4ccccc4)c3-n3cccc3)CC2)c1	u	18.4µM*	x	-22.5%	14.6µM*	x
O=C(/C=C1\C(=O)Nc2ccccc21)/C=C1\C(=O)Nc2ccccc21	u	1.46µM*	-15.5%	-35.1%	1.84µM*	-2.1
COc1ccc(C(=O)NNC(=O)CSc2nnc(-c3cccnc3)o2)cc1	0.6%	-3.1%	-1.7%	4.6%	-4.5%	-16.3
O=C(CCSCc1cccc(Cl)c1)NCCc1ccc(Cl)cc1	u	-25.4%	-1.9%	-19.3%	u	-20.6
COc1ccc(NC(=O)Cc2ccccc2)cn1	1.9%	-7.7%	-3.1%	-2.1%	-3.3%	16.0
Cc1cc(=O)[nH]c(SCC(=O)N2CCN(C(c3ccccc3)c3ccccc3)CC2)n1	u	18.4µM*	0.6%	-3.1%	u	-10.6
O=C(C1CCC(CNS(=O)(=O)c2cccs2)CC1)N1CCN(c2ccc(F)cc2)CC1 (configuration not stated)	2.3%	u	-5.9%	-10.7%	20.6µM*	u
CCN(CC(=O)NCc1ccc(F)cc1)C(=O)C1CC1C (configuration not stated)	2.7%	7.7%	-5.0%	15.2%	-9.6%	-10.0
Cc1ccc(S(=O)(=O)NC(C)C(=O)OCC(=O)Nc2sccc2C(N)=O)cc1 (configuration not stated)	-2.1%	-9.2%	x	-0.4%	-2.8%	2.5
O=C1[C@H]2[C@@H](c3ccccc3)N[C@]3(CCCN(Cc4ccc(F)cc4)C3=O)[C@H]2C(=O)N1Cc1ccccc1	-2.0%	u	x	-6.4%	16.4µM*	-22.6
O=C(Nc1ccc2oc(-c3ccc(Cl)c(Cl)c3)nc2c1)c1ncn[nH]1	0.8%	5.17µM*	5.1%	-2.8%	5.17µM*	10.1
CCOc1cc(-c2c(C#N)c(N)nc3c2CCc2ccccc2-3)ccc1O	u	18.4µM*	263.7%	12.6µM*	14.6µM*	-17.1
O=C1Nc2ccc(Br)cc2C12OCCO2	15.4%	8.4%	-0.9%	31.8%	6.8%	x
COc1ccc2c3c(cccc13)C(=O)CC2	45.6%	18.4µM*	4.6%	-35.4%	20.6µM*	u
SMILES	TGFb inhibitor	DT40 TDP1 CPT	S-ASM inh	HepG2 viability	TDP1 cell noCPT	IL-1B inflam inh
O=C(O)CC/C(=N/NC(=O)CNC(=O)C(c1ccccc1)c1ccccc1)c1ccccc1	0.3%	0.5%	3.6%	-8.0%	18.0%	-8.6
CN(Cc1ccccc1)C(=O)CNC(=O)C12CC3CC(CC(C3)C1)C2	-5.1%	-19.4%	-0.7%	-10.8%	-13.3%	9.3
CSc1ccc(COC(=O)c2cc([N+](=O)[O-])ccc2N2CCOCC2)cc1	u	0.0411µM*	-13.1%	-11.0%	0.0259µM*	-9.2
COC(=O)c1ccc(Cn2nnc3c(=O)[nH]c(C4CCCN(S(=O)(=O)c5cccc(Cl)c5)C4)nc32)cc1 (configuration not stated)	8.7%	u	-19.2%	10.7%	u	7.8
O=C1CC(c2cccc(Cl)c2)Cc2nc(N3CCOCC3)ncc21 (configuration not stated)	-11.9%	u	-2.1%	-1.2%	20.6µM*	12.8
O=[N+]([O-])c1ccc(N2CCN(c3ccc([N+](=O)[O-])cc3CO)CC2)c(CO)c1	0.0%	2.31µM*	-9.1%	-0.8%	2.91µM*	-23.7
O=C(O)c1ccc(CSc2nnnn2-c2ccc(F)cc2)cc1	2.3%	-3.4%	2.7%	-7.8%	10.4%	-1.9
CC(=O)Nc1ccc(NC(=O)CCc2c(C)nc3c(c(C)nn3-c3ccc(C)cc3)c2C)cc1	x	14.6µM*	x	1.7%	u	x
COc1cccc(C(=O)Nc2cccc3ccccc23)c1	21.2%	u	-0.1%	-2.3%	u	-2.9
CCOc1ccc(NC(=O)c2ccccc2OCC(=O)c2ccccc2)cc1	-11.1%	23.1µM*	u	-16.1%	16.4µM*	-9.7
COc1ccc(CCn2c(=N)c(C(=O)NC3CCCC3)cc3c(=O)n4ccccc4nc32)cc1	10.9%	4.11µM*	307.7%	1.3%	3.26µM*	-82.7*
CCc1ccc(CN(C)C(=O)c2cccc(S(=O)(=O)Nc3ccccc3OC)c2)cc1	u	u	-12.1%	-20.7%	u	-8.4
CCOC(=O)c1nn(-c2ccc(C)c(C)c2)c(=O)c2c(N)scc12	2.5%	20.6µM*	-8.0%	-19.3%	u	1.7
CC1CCN(S(=O)(=O)c2ccc3c(c2)N(CC(=O)NCCCOC(C)C)C(=O)CO3)CC1	-27.4%	-19.4%	0.9%	-11.0%	2.1%	-11.8
